Among the data in PubChem BioAssay (Tox21) are Potency and cytotoxicity values, retold here.

A number with no mark means an inactive call. A call without a number means that no potency is given here. Active and inactive are the calls of the source. Calls follow the shape of the dose curve; as a rule, active = well fitted activation curve with a large enough effect in the repeat runs; inconclusive = weak or mixed curves; inactive = flat fitted curve, though single readings scatter.
Potency is read from the fitted curve at half-maximal effect.

The assay is described as follows: A CellTox Green Cytotoxicity Assay to monitor cytotoxicity in HepG2 cells - 0 hour (AID 1224882). Also: nearly all actives have a fitted effect of over 35% in size. Conditions: CellTox Green fluorescence; series mostly up to 76.8 µM. The text has this:
National Center for Advancing Translational Sciences [NCATS]
NIH Chemical Genomics Center [NCGC]
U.S. Environmental Protection Agency [EPA]
National Institutes of Environmental Health Sciences [NIEHS]
National Toxicology Program [NTP]
Cell-based models are critical for drug discovery. Determining the natural cytotoxic effects resulting from test compounds is an essential research activity. A CellTox Green Cytotoxicity Assay to monitor cytotoxicity in real time of continues cell culture during 40 hours of the compound treatment was used to screen Tox21 10K library compounds in HepG2 cells. CellTox Green Cytotoxicity Assay is a nonlytic, homogeneous, biofluorescent method to measure cytotoxicity in cell culture after experimental manipulation. The assay system uses a proprietary asymmetric cyanine dye that is excluded from viable cells but preferentially stains the dead cell's DNA. […] Viable cells produce no appreciable increases in fluorescence. Therefore, the fluorescence signal produced by the binding interaction with dead cell DNA is proportional to cytotoxicity.
The mixture of HepG2 cell suspension and reagents were dispensed at 600cells/6 ul/well in 1536-well tissue culture treated black solid bottom plates using a Multidrop dispenser. After the assay plates were incubated at a 37 C/5% CO2 incubator for 5 hours, 23 nL of compounds dissolved in DMSO, positive and negative controls was transferred to the assay plate by a pintool work station. The plates were incubated at 37 C for 40 hours. The fluorescence intensity were measured at 0h, 8h, 16h, 24h, 32h and 40h time points using ViewLux plate reader during compound treatment.
On to `CCOC(=O)C(O)(c1ccc(Cl)cc1)c1ccc(Cl)cc1`, for which the Potency entry is “inactive”.
As to `C[C@]12CC[C@@H](O)C[C@@H]1CC[C@@H]1[C@@H]2CC[C@]2(C)C(=O)CC[C@@H]12`, the Potency result was “inactive”.
The same measure, in the same setting: then `Cc1ccc(N(SC(F)(Cl)Cl)S(=O)(=O)N(C)C)cc1`, with “inactive”.
In the case of `COc1ccc(C(c2ccc(OC)cc2)C(Cl)(Cl)Cl)cc1`, the Potency result was “inactive”.
`ClC1=C(Cl)[C@]2(Cl)[C@@H]3[C@@H](Cl)[C@H]4O[C@H]4[C@@H]3C1(Cl)C2(Cl)Cl`: the Potency entry was “inactive”.
As to `Oc1c(I)cc(I)cc1I`, the Potency result is “inactive”.
Turning to `Cc1cc(C)c(C(=O)P(=O)(c2ccccc2)c2ccccc2)c(C)c1`, the Potency result was “inactive”.
In the case of `CCN(CC)C(=O)Cl`, the Potency result is “inactive”.
As to `CN1CSC(=S)N(C)C1`, the Potency result is “inactive”.
For `ClC(Cl)=C(c1ccc(Cl)cc1)c1ccccc1Cl`, the Potency entry is “inactive”.
For the compound `N#Cc1cc([N+](=O)[O-])ccc1N`, the Potency result was “inactive”.
Same read-out and setting: then `Clc1ccccc1-c1ccccc1Cl`, with “inactive”; and `O=C(Nc1ccccc1-c1ccc(Cl)cc1)c1cccnc1Cl`, with 41.2 µM (active).
Same read-out and setting: then `Cc1cc(C(C)(C)c2ccc(O)c(C)c2)ccc1O`, with “inactive”; and `CO/C=C(/C(=O)OC)c1ccccc1Oc1cc(Oc2ccccc2C#N)ncn1`, with “inactive”; and `CC(c1ccccc1)(c1ccc(O)cc1)c1ccc(O)cc1`, with “inactive”.
`O=S(=O)(C(Cl)(Cl)Cl)C(Cl)(Cl)Cl`: the Potency result is “inactive”.
Turning to `CC1COC(Cn2cncn2)(c2ccc(Oc3ccc(Cl)cc3)cc2Cl)O1` (centres undefined), the Potency entry was “inactive”.
As to `O=C1C(I)=CC(=C(c2cc(I)c(O)c(I)c2)c2ccccc2C(=O)O)C=C1I`, the Potency entry was “inactive”.
For the compound `CNC(=O)Oc1cc(C)c(SC)c(C)c1`, the Potency result is “inactive”.
On the same count and under the same terms, then `OC(Cc1ccccc1Cl)(Cn1[nH]cnc1=S)C1(Cl)CC1` (centres undefined), with “inactive”; and `Nc1ccc([N+](=O)[O-])cc1`, with “inactive”; and `Cc1nnc2n1-c1sc(CCc3ccc(CC(C)C)cc3)cc1C(c1ccccc1Cl)=NC2C` (centres undefined), with “inactive”.
`OCC(c1ccc(Cl)cc1)c1ccc(Cl)cc1`: the Potency result was “inactive”.
With `c1ccc2c(c1)Sc1ccccc1N2CC1CN2CCC1CC2` (centres undefined), the Potency entry is “inactive”.
With `O=[N+]([O-])c1c(Cl)c(Cl)cc(Cl)c1Cl`, the Potency result is “inactive”.
For the compound `Cc1ccc2nc3sc(=O)sc3nc2c1`, the cytotoxicity was 0.753% [at 15.8 µM].
In the case of `O=C(c1ccccc1)C(Cl)Cl`, the Potency entry is “inactive”.
Still for that read-out and setting: then `COc1cc(OC)c(OC)cc1C=O`, with “inactive”.
